Results filed as inconclusive are left out. Calls of active or inactive are those of the source. Unless noted, calls come from the whole dose curve; as a rule, active = well fitted curve in either direction with a large enough effect (not every such curve was filed as active); inconclusive = small, poorly fitted or top-dose-only effect, or another doubt; inactive = flat fitted curve, though single readings scatter. Where only a bound is given, the exact number is not on record here.

We go through seven molecules from PubChem BioAssay (NCATS).

The nature of experiment [1]: AP1 Signaling Pathway (AID 357).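 Note: ME-180 reporter cells stimulated with EGF at its EC50 level; % is set by controls: 0 for no effect and ±100 for the full control effect.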 To be noted: ME-180 AP-1-bla reporter, EGF-induced, beta-lactamase ratio, 5 h; at 7.69 µM (top of the series) unless noted. Put shortly: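 Beta-lactamase reporter under AP-1 response element, ME-180 background. Stimulus: EC50 EGF. Compound exposure 5 h, 37 °C. Detection: CCF4, 2.5 h RT, 460/530 nm. Values: AC50 from titration.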
Experiment [2] addresses Cytochrome P450 1A2 (Homo sapiens) (UniProt P05177). Kind of experiment: p450-cyp1a2 (AID 410; calls by dose curve; note: potency is the fitted concentration of half-maximal effect;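 for activity change, negative = inhibition: -100% = full effect of reference inhibitor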). The procedure, abridged: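 Luminescent demethylation readout: Luciferin-ME (100uM, equal to Km) turned over by 20nM CYP1A2 for 60 min at room temperature after NADPH regeneration addition, following 10 min compound preincubation. Normalization used 57 uM furafylline as full inhibition.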

Experiment [3] can be described thus: NFAT Signaling Pathway (AID 444).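 Note: carbachol stimulus at about its EC50 of 1 µM final; % is set by controls: 0 for no effect and ±100 for the full control effect.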 To be noted: Jurkat NFAT-bla M1, carbachol, beta-lactamase ratio, 5 h; at 7.69 µM (top of the series) unless noted. The procedure, abridged: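 Read-out: CCF4 FRET ratio (460 nm/530 nm) after 1 h RT dye loading, used for %activity and AC50 from titration series. Cells: Jurkat NFAT-β-lactamase/M1 line, treated with compound plus 1 uM carbachol for 5 h, 37 °C.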

Experiment [4] can be described thus: Stat Signaling Pathway (AID 446).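 Note: ME-180 cervical cancer cells given 40 pM IL-6 alongside compound; SIE-controlled beta-lactamase reporter measured as 460/530 nm FRET emission ratio; % is set by controls: 0 for no effect and ±100 for the full control effect.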 Particulars: ME-180 (cervical carcinoma) SIE beta-lactamase reporter, IL-6 stimulated, 5 h; at 7.69 µM (top of the series) unless noted. Put shortly: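 Compound effects on IL-6-induced STAT reporter activity were measured in ME-180 cells. After overnight culture, cells were co-treated with 40 pM IL-6 for 5 hrs before beta-lactamase substrate loading at room temperature.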

In experiment [5] the target is Glucocorticoid receptor (Homo sapiens) (UniProt P04150). Put plainly: GR-EFC Redistribution (AID 451; calls by dose curve; note: potency is the fitted concentration of half-maximal effect). Particulars: CHO-K1 GR-EFC translocation, beta-gal luminescence, 2 h. Put shortly: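 Translocation of GR-ED fusion to nuclear EA restores b-gal, read by luminescence after 1 h room-temperature detection. Engineered CHO-K1 biosensor cells, 1,000/well, exposed 2 h at 37 C to titrations up to 46 uM final.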

Experiment [6] deals with Mitogen-activated protein kinase 10 (Mus musculus) (UniProt Q61831). Put plainly: JNK3 AlphaScreen Assay (AID 530).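 Note: kinase came from lysate of stimulated human HepG2 cells; signal reports phosphorylation of biotinylated GST-cJun 1-79 at Ser73 with 10 µM ATP; % is set by controls: 0 for no effect and ±100 for the full control effect.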 Put shortly: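 qHTS titrations with 15 min compound pre-incubation before adding ATP (10 uM final). Read-out: AlphaScreen of Ser73-phosphorylated biotin-GST-cJun using HepG2 lysate JNK3 activated by IL-1β and TNFα.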
For experiment [7], the target named is 3',5'-cyclic-AMP phosphodiesterase 4B (Homo sapiens) (UniProt Q07343). Kind of experiment: qHTS Assay for Inhibitors of PDE-IV (AID 607; active = well fitted activation curve with a large enough effect in the main read-out, with a control signal flat, not every such curve was filed as active; note: % of control where 0% means no effect). Put shortly:
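ACTOne HEK293 cells carry a modified cAMP-gated CNG channel and express endogenous PDE4; plated 1000 cells/well, compounds up to 22.9 uM final. Membrane-potential dye fluorescence (ex 535/em 590) was read; parental cells received 10 uM forskolin + 100 uM RO 20-1724.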

The target in experiment [8] is Cytochrome P450 3A4 (Homo sapiens) (UniProt P08684). Put plainly: qHTS Assay for Activators of Cytochrome P450 3A4 (AID 885; active = well fitted curve in the direction sought with a large enough effect; an effect the other way counts as inactive or inconclusive; note: nearly all actives have a fitted effect of over 65% in size). The procedure, abridged: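 CYP3A4 activity: Luciferin-PPXE O-dealkylation, 25uM substrate, 200mM KPO4, RT throughout. Read-out is luciferase luminescence; higher values reflect activation.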
A short description of experiment [9]: qHTS Assay for Lipid Storage Modulators (AID 1519; calls by dose curve). To be noted: Drosophila S3 cells, BODIPY lipid droplet/cell ratio, laser cytometry, cells loaded with oleic acid; for activity change, negative = inhibition: at 57.5 µM (top of the series). The procedure, abridged:
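Cells seeded at 5,000 per well were treated with compounds over a concentration series and loaded with oleic acid (400 uM, as added). Lipid droplet fluorescence (488 nm excitation, 500-530 nm channel) was read by laser-scanning cytometry and normalized to 20 uM Triacsin C.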

Experiment [10] in a line: Primary qHTS for small molecule stabilizers of the endoplasmic reticulum resident proteome: Secreted ER Calcium Modulated Protein (SERCaMP) assay (AID 1508630; active = well fitted curve in the direction sought with a large enough effect; an effect the other way counts as inactive or inconclusive; note: % is set by controls: 0 for no effect and ±100 for the full control effect). The procedure, abridged:
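The SH-SY5Y reporter protocol was run at 3 concentrations up to 38.3 uM (primary) or 11 concentrations (follow-up): 16 h compound, 100 nM thapsigargin for 4 h, then extracellular luciferase luminescence.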

Experiment [11] can be described thus: Confirmation and Secondary Assay for Modulators of Hemoglobin Beta Chain Splicing at IVS2 654 locus (AID 910; active = well fitted curve in the direction sought with a large enough effect; an effect the other way counts as inactive or inconclusive;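 note: HeLa cells stably carrying EGFP split by mutant beta-globin IVS2-654 intron; per-well total GFP intensity by laser scanning cytometry after 2-day treatment; % of control where 0% means no effect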). The procedure, abridged: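 Readout: per-well total peak green fluorescence (488 nm ex, 500–520 nm em) from objects 5–250 µm, reflecting correct splicing of an EGFP-654 reporter. Compounds were applied for 2 days at 37 °C to overnight-plated HeLa EGFP-654 cells; controls were DMSO and 500 nM IVS2-654 PNA.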

Experiment [12] addresses Glucocorticoid receptor (Homo sapiens) (UniProt P04150). Kind of experiment: GR-GFP Redistribution (AID 450;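 active = compounds whose dose series gives a full or clear partial fitted curve of increased nuclear translocation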; note: potency is the fitted concentration of half-maximal effect). To be noted: U2OS GR-GFP nuclear translocation, laser cytometry, 2 h.
Experiment [13] has as its target Ubiquitin carboxyl-terminal hydrolase 1 (Homo sapiens) (UniProt O94782). Put plainly: Inhibitors of USP1/UAF1: Pilot qHTS (AID 504865; active = well fitted curve in the direction sought with a large enough effect; an effect the other way counts as inactive or inconclusive;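 note: rhodamine fluorescence freed from ubiquitin-rhodamine substrate followed over time; top concentration of the series differs between compounds; % is set by controls: 0 for no effect and ±100 for the full control effect; nearly all actives have a fitted effect of over 35% in size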). Put shortly: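 Deubiquitinase activity followed as kinetic rhodamine fluorescence release from 150 nM Ub-Rho. 1 nM USP1/UAF1 with compound, after 15 min room-temperature preincubation, in HEPES pH 7.8 buffer containing TCEP, EDTA, BSA and Tween-20.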

The target of experiment [14] is Cytochrome P450 3A4 (Homo sapiens) (UniProt P08684). Put plainly: qHTS Assay for Inhibitors and Substrates of Cytochrome P450 3A4 (AID 884; active = well fitted curve in the direction sought with a large enough effect; an effect the other way counts as inactive or inconclusive; note: % is set by controls: 0 for no effect and ±100 for the full control effect; nearly all actives have a fitted effect of over 50% in size). Put shortly:
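Luminescent readout of luciferin produced by CYP3A4 (20 nM) dealkylation of Luciferin-PPXE, 25 uM (its KM). NADPH-driven reaction ran 60 min at RT after 10 min compound preincubation; data scaled to 57 uM ketoconazole as 100% inhibition.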

Where [15] appears, read: measured here: cell count channel max response.
The mark [16] stands for this setting: measured here: lipid channel max response.

3',5'-cyclic-AMP phosphodiesterase 4B (Homo sapiens), sequence (Q07343 whole entry, looked up): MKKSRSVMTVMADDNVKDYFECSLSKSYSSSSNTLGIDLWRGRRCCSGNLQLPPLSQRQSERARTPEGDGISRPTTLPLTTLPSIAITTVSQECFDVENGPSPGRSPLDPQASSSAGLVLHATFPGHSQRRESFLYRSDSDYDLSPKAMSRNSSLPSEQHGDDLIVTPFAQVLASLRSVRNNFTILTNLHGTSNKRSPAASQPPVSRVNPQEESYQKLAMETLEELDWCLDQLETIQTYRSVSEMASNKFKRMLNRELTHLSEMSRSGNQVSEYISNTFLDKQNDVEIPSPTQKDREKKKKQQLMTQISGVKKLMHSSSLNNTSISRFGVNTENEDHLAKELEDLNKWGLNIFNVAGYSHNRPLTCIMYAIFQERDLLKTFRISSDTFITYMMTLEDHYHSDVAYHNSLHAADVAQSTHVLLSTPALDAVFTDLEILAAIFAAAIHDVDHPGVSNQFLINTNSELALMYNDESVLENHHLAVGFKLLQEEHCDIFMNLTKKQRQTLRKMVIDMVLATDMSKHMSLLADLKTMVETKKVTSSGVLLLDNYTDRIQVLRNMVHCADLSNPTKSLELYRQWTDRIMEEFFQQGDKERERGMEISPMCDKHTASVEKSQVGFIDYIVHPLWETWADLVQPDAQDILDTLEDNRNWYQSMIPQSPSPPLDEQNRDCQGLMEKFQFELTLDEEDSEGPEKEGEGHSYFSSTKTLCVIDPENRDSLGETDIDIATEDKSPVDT
Ubiquitin carboxyl-terminal hydrolase 1 (Homo sapiens), sequence (O94782 whole entry, looked up): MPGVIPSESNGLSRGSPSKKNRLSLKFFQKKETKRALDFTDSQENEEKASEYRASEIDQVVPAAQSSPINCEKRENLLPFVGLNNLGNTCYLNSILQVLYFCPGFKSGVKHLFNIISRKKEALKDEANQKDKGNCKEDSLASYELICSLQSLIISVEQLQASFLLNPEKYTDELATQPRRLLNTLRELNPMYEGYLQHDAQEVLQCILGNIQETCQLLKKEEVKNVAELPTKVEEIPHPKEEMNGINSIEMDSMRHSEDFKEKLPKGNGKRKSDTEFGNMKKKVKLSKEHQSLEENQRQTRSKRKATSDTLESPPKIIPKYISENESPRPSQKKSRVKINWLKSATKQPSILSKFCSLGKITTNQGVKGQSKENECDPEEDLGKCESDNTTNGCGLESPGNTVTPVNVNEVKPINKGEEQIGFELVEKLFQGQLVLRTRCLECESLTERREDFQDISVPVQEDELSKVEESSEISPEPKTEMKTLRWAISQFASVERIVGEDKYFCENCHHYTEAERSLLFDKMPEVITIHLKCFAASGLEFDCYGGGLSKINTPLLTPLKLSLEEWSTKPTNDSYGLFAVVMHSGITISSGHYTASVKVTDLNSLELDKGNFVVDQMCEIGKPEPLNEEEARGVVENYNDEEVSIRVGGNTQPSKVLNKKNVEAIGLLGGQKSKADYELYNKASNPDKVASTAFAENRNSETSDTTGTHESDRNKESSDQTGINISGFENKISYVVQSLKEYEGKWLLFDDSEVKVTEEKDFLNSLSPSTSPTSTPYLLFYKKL
Cytochrome P450 3A4 (Homo sapiens), sequence (P08684 whole entry, looked up): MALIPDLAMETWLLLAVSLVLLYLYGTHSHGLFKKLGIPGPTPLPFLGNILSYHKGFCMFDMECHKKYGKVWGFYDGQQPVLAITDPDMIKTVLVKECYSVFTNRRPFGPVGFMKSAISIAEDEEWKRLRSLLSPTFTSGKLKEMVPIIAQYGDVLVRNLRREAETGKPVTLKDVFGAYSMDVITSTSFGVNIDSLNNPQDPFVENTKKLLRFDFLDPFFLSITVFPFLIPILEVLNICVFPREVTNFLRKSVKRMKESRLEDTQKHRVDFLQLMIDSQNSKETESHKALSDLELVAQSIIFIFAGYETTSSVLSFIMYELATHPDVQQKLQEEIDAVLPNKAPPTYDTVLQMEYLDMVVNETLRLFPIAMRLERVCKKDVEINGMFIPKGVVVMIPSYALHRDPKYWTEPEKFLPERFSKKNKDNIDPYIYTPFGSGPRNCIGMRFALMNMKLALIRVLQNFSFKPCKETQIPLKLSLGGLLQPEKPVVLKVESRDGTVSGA
Glucocorticoid receptor (Homo sapiens), sequence (P04150 whole entry, looked up, the tested form may be a part): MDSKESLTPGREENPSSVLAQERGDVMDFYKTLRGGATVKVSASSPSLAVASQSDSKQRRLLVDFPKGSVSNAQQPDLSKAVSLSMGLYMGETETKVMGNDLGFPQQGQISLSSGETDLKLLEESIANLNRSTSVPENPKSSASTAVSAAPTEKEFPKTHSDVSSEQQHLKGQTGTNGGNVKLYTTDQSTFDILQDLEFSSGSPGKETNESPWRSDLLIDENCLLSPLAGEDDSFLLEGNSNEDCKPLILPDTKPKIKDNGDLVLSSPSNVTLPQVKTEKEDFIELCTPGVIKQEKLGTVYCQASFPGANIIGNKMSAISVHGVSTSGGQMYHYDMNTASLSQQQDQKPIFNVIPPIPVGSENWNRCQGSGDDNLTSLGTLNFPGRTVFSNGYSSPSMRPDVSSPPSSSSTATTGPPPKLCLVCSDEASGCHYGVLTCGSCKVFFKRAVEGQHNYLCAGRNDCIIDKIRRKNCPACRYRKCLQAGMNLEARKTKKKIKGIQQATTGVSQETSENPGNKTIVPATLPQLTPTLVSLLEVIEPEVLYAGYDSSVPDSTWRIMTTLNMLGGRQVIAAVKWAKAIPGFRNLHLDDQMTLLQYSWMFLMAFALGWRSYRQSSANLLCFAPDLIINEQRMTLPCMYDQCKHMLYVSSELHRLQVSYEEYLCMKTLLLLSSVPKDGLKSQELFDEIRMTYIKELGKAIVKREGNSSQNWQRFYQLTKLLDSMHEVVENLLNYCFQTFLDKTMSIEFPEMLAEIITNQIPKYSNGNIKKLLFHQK
Cytochrome P450 1A2 (Homo sapiens), sequence (P05177 whole entry, looked up): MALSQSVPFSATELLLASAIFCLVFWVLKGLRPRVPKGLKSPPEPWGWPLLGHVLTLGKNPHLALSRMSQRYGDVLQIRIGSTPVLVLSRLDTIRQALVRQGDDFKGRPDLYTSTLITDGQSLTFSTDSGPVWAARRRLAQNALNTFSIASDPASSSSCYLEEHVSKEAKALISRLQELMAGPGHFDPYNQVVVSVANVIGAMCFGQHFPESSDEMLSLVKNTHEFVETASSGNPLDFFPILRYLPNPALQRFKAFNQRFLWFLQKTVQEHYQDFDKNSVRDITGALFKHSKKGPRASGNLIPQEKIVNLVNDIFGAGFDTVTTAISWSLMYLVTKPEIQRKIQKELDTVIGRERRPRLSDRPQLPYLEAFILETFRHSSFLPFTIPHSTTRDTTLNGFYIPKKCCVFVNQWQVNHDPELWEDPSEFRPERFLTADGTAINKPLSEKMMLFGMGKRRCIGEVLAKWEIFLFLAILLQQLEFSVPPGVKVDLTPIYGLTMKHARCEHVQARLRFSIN

For `COc1ccc(C(=O)N2CCC[C@@]3(CCN(C(=O)NC(C)C)C3)C2)cc1`, the activity change, negative = inhibition is -14% (inactive) in experiment [1], 8.55% (inactive) in experiment [3] and 3.48% (inactive) in experiment [9]. The Potency was 12.6 µM (active) in [2] and > 46 µM (inactive) in experiment [5]. Besides, the activity, negative = inhibition in [4] was -9.21% (inactive). Moreover, the Potency entry in experiment [6], in experiment [7] and in experiment [8] was “inactive” throughout. Also, the max response was 8.84% in experiment [9] (setting [15]) and 15.8% in experiment [9] (setting [16]). In addition, the result in experiment [10] was inactive.

`Cc1cnc(CNc2cc(-c3ccoc3)ncn2)cn1`: the values for the activity change, negative = inhibition in experiment [1], in experiment [3] and in [9] were -2.94% (inactive), 1.34% (inactive) and 3.62% (inactive), respectively. The Potency is 25.1 µM (active) in [2] and > 46 µM (inactive) in [5]. Moreover, in experiment [4], the activity, negative = inhibition was -9.44% (inactive). The Potency result in experiment [6], in experiment [7] and in experiment [11] was “inactive” each time. Moreover, the max response in [9] (setting [15]) is 9.95%; in experiment [9] (setting [16]), 14.7%. Also, the result in [10] was inactive.

Regarding `Cc1nc2cnc(N3CCNCC3)nc2n(CCC#N)c1=O`, the activity change, negative = inhibition is -1.38% (inactive) in experiment [1], -8.3% (inactive) in experiment [3] and 4.65% (inactive) in [9]. The activity, negative = inhibition in experiment [4] was -12.7% (inactive). The Potency in experiment [12] was > 9.22 µM (inactive); in experiment [5] it was > 46 µM (inactive). Also, the Potency entry in experiment [6] and in [7] was “inactive” in each case. The figures for the max response in experiment [9] (setting [15]) and in experiment [9] (setting [16]) were 11.9% and 19.3%, respectively. In addition, the result in experiment [10] was inactive.

As for `Cc1noc(C)c1C(=O)N1CCC2(CCCN(C(=O)Nc3ccccc3)C2)CC1`, the activity change, negative = inhibition in [1] is -21% (inactive); in experiment [3], 0.607% (inactive); in experiment [9], 2.45% (inactive). For the same molecule, the Potency in [2] was 12.6 µM (active); in experiment [5], > 46 µM (inactive). Further, the activity, negative = inhibition in experiment [4] is -8.55% (inactive). In addition, the Potency entry in experiment [6] and in [7] was “inactive” each time. Also, the values for the max response in experiment [9] (setting [15]) and in experiment [9] (setting [16]) were 20.4% and 27.5%, respectively. The result in [10] was inactive.

On to `Cc1cnc(CNc2ncnc3ccc(-c4ccccc4CN(C)C)cc23)cn1`, for which the results for the activity change, negative = inhibition in experiment [1], in experiment [3] and in experiment [9] were 16.4% (inactive), -29.4% (inactive) and 9.03% (inactive), respectively. Also, the Potency entry in [2], in [7] and in experiment [13] was “inactive” in each case. In addition, the activity, negative = inhibition in experiment [4] was 11.7% (inactive). Further, the Potency in [12] and in experiment [5] was > 46 µM (inactive) throughout. The results for the max response in experiment [9] (setting [15]) and in experiment [9] (setting [16]) were 5.18% and 15.6%, respectively. For the same molecule, in experiment [10], the outcome was inactive.

For `CN(C)c1ccc(-c2nc(N(C)C)c3ccccc3n2)cc1`, the activity change, negative = inhibition in experiment [1] is 3.53% (inactive); in [3], -21.8% (inactive); in experiment [9], -3.41% (inactive). The Potency was 0.251 µM (active) in experiment [2], > 46 µM (inactive) in experiment [12] and > 46 µM (inactive) in experiment [5]. Moreover, the Potency entry in experiment [6], in experiment [7], in [8] and in experiment [13] was “inactive” in each case. Moreover, the max response in [9] (setting [15]) was 2.51%; in experiment [9] (setting [16]), -1.1%. Also, in experiment [10], the outcome was inactive.

Regarding `O=C(O)c1cc(=O)c2cccc(O)c2[nH]1`, the Potency result in [14], in [11] and in [13] was “inactive” in each case. In experiment [9], the activity change, negative = inhibition is 14.6% (inactive). Besides, the figures for the max response in [9] (setting [15]) and in experiment [9] (setting [16]) were 27.2% and 50.3%, respectively. The result in [10] was inactive.
